# According to PubChem BioAssay AID1578 (Sanford-Burnham Center for Chemical Genomics, 2009):
# The whole screen tested about 290,000 compounds, of which about 3,000 (1%) were called active. Rule as the data show it: active = inhibition mostly above about 36% (no sharp cut-off); inactive = mostly below about 34%. The list comes from a sample in which actives are over-represented; it also holds similar structures and randomly drawn compounds.
# Test: inhibition of NOD1-driven NF-kB reporter – cell-based, luminescence, uHTS, primary screen (AID 1578);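 also: HEK-293T reporter cells stimulated with the NOD1 agonist gamma-tri-DAP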
# Details: NOD1-driven NF-kB luciferase reporter cells, at 4 µM, hits give high values
row,Compound,inhibition
1,O=C(/C=C/c1ccccc1)NC1CCS(=O)(=O)C1 (configuration not stated),-20% (inactive)
2,CNc1ccccc1C(C)(C)c1cc(-c2cccc([N+](=O)[O-])c2)no1,-54.1% (inactive)
3,Nc1nc(Nc2ccccc2)nc2ccccc12,-85.2% (inactive)
4,N#C/C(=C(/O)COC(=O)c1ccc(Cl)c(S(=O)(=O)N2CCOCC2)c1)c1nc2ccccc2[nH]1,17.7% (inactive)
5,Cc1ccc2c(c1)N(CCCC(=O)NCCCN1CCCC1=O)C(=O)CO2,-14.9% (inactive)
6,O=S(=O)(/N=C(/Nc1cc(N2CCOCC2)ncn1)c1ccccc1)c1ccccc1,0.2% (inactive)
7,O=C(COC(=O)c1ccc(Br)cc1)NCc1ccc(F)cc1,-22.6% (inactive)
8,N#Cc1c(N)nc(SCc2ccncc2)c(C#N)c1-c1cccs1,61.6% (inactive)
9,CCOC(=O)c1c(NC(=O)N/N=C/c2ccccc2OCC)sc(C(C)=O)c1C,-33.7% (inactive)
10,COc1ccc(CCNC(=O)c2nnn(CC(=O)Nc3ccc(C)cc3C)c2N)cc1OC,-14.4% (inactive)
11,COc1ccc2c(c1)sc1nc(=O)ccn12,-3.3% (inactive)
12,Oc1c(Cl)cc(Cl)cc1Sc1cc(Cl)cc(Cl)c1O,-35.5% (inactive)
13,CNC(=S)N(CCc1c(C)[nH]c2ccc(C)cc12)Cc1cccnc1,-9% (inactive)
14,CN1C(=O)/C(=C/c2ccc(C(F)(F)F)cc2)Sc2ccc(C(=O)N3CCN(c4ccccn4)CC3)cc21,17.8% (inactive)
15,Brc1ccc(N=Nc2ccc3ccccc3n2)cc1,43.4% (active)
16,Cc1ccc(NCc2ccncc2)c(Br)c1,63.7% (active)
17,CCOC(=O)c1sc2nc[nH]c(=O)c2c1C,4.3% (inactive)
18,Cc1nc(N2CCN(c3ccccn3)CC2)c2c(C)c(C(=O)Nc3c(F)cc(F)cc3Br)sc2n1,-28.6% (inactive)
19,Cc1ccccc1NC(=O)CC1c2ccccc2CC(C)(C)N1C (configuration not stated),-25.6% (inactive)
20,Cc1cccc(OC(C)C(=O)N2CCCN(C)CC2)c1C (configuration not stated),-5.8% (inactive)
21,Fc1ccc(NC(=S)Nc2ccc(Cl)cc2Cl)cc1,-28.8% (inactive)
22,Cc1nc(C)c(-c2csc(Nc3ccc(N)cc3)n2)s1,16.7% (inactive)
23,Cc1ccsc1C(=O)NNC(=O)C1CCCCC1C(=O)O (configuration not stated),-15.7% (inactive)
24,CN(C(=O)COc1ccccc1C(=O)NCCc1ccccc1)c1ccccc1,-33.9% (inactive)
25,Cc1ccc(C(NC(=O)N2CCOCC2)=C(Cl)Cl)cc1F,32.1% (inactive)

row,Compound,inhibition
1,O=C(O)/C(=C\c1cccs1)Sc1nnc(-c2ccc(F)cc2)o1,-11.6% (inactive)
2,CC(C)Cc1ccc(C(C)C(N)=NCCc2ccccc2)cc1 (configuration not stated),-10.4% (inactive)
3,C/C(=N\NC(=O)c1cccc(Br)c1)c1cccc(NC(=O)c2ccc(C)o2)c1,-55.5% (inactive)
4,CC1=NN2C(=N)/C(=C\c3ccc(SCc4ccccc4)o3)C(=O)N=C2S1,9.5% (inactive)
5,CCOC(=O)N1CCN=C1SCc1ccc(Cl)c(Cl)c1,-47.1% (inactive)
6,Cc1ccccc1-c1nc(CS(=O)CC(=O)NC(C)CCc2ccccc2)c(C)o1 (configuration not stated),19.2% (inactive)
7,COc1cc2c(cc1OC)CN(CC(=O)Nc1ccc(C)c(S(=O)(=O)N3CCOCC3)c1)CC2,-14.6% (inactive)
8,COc1ccc(C=O)cc1Cn1ccnc1C,62.6% (active)
9,Cc1ccc(CNC(=O)CCS(=O)(=O)c2cc3c(cc2Cl)NC(=O)CO3)cc1,-6.8% (inactive)
10,CC(C(=O)Nc1ccc2c(c1)OCO2)N(c1ccc(Cl)cc1)S(C)(=O)=O (configuration not stated),-9.6% (inactive)
11,COc1cc(/C=N/NC(=O)c2cnn3c(C)cc(-c4ccccc4)nc23)ccc1O,46.9% (inactive)
12,N#Cc1ccc(OCC(O)CS(=O)(=O)c2ccccc2)cc1 (configuration not stated),-22.8% (inactive)
13,COc1ccccc1-c1nc(C#N)c(N2CCN(c3ccccc3)CC2)o1,-2.9% (inactive)
14,CCCCOC(=O)C1C2C=C[C@]3(CN(C(C)c4ccc(OC)cc4)C(=O)[C@H]13)O2 (some centres not stated),11.8% (inactive)
15,O=C(/C=C/c1ccc(OCCCF)cc1)Nc1ccnc(-c2cccnc2)n1,8.2% (inactive)
16,O=C(c1ccc(Cl)c(S(=O)(=O)N2CCCC2)c1)N1CCN(c2ccc(F)cc2)CC1,0.4% (inactive)
17,COc1cccc(/C=C/c2ccc3cccc(O)c3n2)c1,7.9% (inactive)
18,O/N=C\c1ccccc1Oc1ccc(F)cc1,8% (inactive)
19,C=C(C)[C@@H]1CCC2(C(=O)O)CC[C@]3(C)[C@H](CC[C@@H]4[C@@]5(C)CCC(=O)C(C)(C)[C@@H]5CC[C@]43C)[C@@H]12 (some centres not stated),48.4% (inactive)
20,COc1cc(C(=O)N/N=C/c2ccc3c(c2)c2ccccc2n3C)ccc1O,32.9% (inactive)
21,C(=N\Nc1ccccn1)/c1c[nH]c2ccccc12,10.9% (inactive)
22,CCOc1cc(Br)c(Br)c(C=Nc2ccc(NC(C)=O)cc2)c1O,78% (active)
23,CC(C)(C)C(=O)COC(=O)c1cc2ccccc2cc1O,-26.6% (inactive)
24,COc1cccc(CN(C)c2nc(-c3cccs3)nc3ccccc23)c1,7.9% (inactive)
25,Cc1ccccc1COC(=O)c1cc([N+](=O)[O-])ccc1N1CCOCC1,-37.5% (inactive)

row,Compound,inhibition
1,CC(C)(C)c1ccc(OCCNC(=S)NC(=O)c2cccnc2)cc1,-17.1% (inactive)
2,O=C(O)CCC(=O)Nc1cccc(-c2nnc(-c3ccccc3)o2)c1,15.5% (inactive)
3,O=S(=O)(N/N=C\c1ccc2c(c1)OCO2)c1ccc(F)cc1,-7.6% (inactive)
4,CCOC(=O)c1c(C)oc2c1c(C=NCCO)c(O)c1ccccc12,-37.2% (inactive)
5,COCCn1c(SCC(=O)NCc2ccccc2)nc2ccccc21,6.7% (inactive)
6,O=C(O)c1cccc(NS(=O)(=O)c2cc(S(=O)(=O)c3ccc(Cl)cc3)ccc2Cl)c1,0.3% (inactive)
7,CCCCNc1ccc(C(CC(N)=O)NC(=O)Cc2ccc(Br)cc2)cc1[N+](=O)[O-] (configuration not stated),-9.3% (inactive)
8,CCOC(=O)CNC(=O)C(CC(N)=O)NC(=O)OC(C)(C)C (configuration not stated),-7.6% (inactive)
9,CC12C(=O)N(c3ccc(C(=O)N4CCOCC4)cc3)C(=O)C1C1c3ccccc3C2c2ccccc21 (configuration not stated),-20.5% (inactive)
10,CCOC(=O)CON1C(=O)C(=O)N(OCC(=O)OCC)C2CCCCC21 (configuration not stated),-26.3% (inactive)
11,CC(C)(C)NC(=S)NCc1cccnc1,5.8% (inactive)
12,COc1ccc(-n2c(C)c3c(OC)cccc(=O)c3c2C)cc1,16.3% (inactive)
13,COc1ccccc1CNC(=O)c1cc(C(=O)CC(C)C)c[nH]1,-11% (inactive)
14,CCC1=Nc2cc(C(=O)NCC3CCCO3)ccc2Sc2ccc(Br)cc21 (configuration not stated),51.7% (active)
15,Cc1sc(NC(=O)CCl)c(C(=O)c2ccccc2)c1C,60.9% (active)
16,CCC(CO)[n+]1c(C)cc(/C=C2\Sc3ccccc3N2Cc2ccccc2)cc1C (configuration not stated),75.9% (active)
17,CCOC(=O)C1CCN(CCC(=O)Nc2ccc(C)cc2)CC1,-32.1% (inactive)
18,COc1ccccc1C(=O)Nc1ccc2c(c1)CCCN2C(=O)c1cccs1,-18.3% (inactive)
19,COc1ccc(C2C(C#N)=C(N)N(c3cccnc3)C3=C2C(=O)CC(C)(C)C3)cc1OC (configuration not stated),63.5% (active)
20,CC(=O)N1c2ccccc2C(C)(c2ccccc2)CC1(C)C (configuration not stated),0.7% (inactive)
21,N#C/C(=C/c1ccc(Sc2nc3ccccc3[nH]2)o1)c1cccc(Br)c1,3.1% (inactive)
22,CCNC(=S)N1CCN(c2ccc([N+](=O)[O-])cc2)CC1,16% (inactive)
23,COc1cc(CNc2cccc(C(=O)O)c2)cc(Br)c1OCC(=O)NC(C)(C)C,94.3% (active)
24,CCOC(=O)C1(Cc2ccc(OC)cc2)CCN(C(=O)CCn2cccn2)CC1,1.1% (inactive)
25,CCOc1cc(C(=O)Nc2ccc([N+](=O)[O-])cn2)cc(OCC)c1OCC,-21.2% (inactive)

row,Compound,inhibition
1,O=C(c1ccc(Oc2ccccc2)cc1)C1CCCN(C(=O)c2cnccn2)C1 (configuration not stated),-4.3% (inactive)
2,COc1ccc(CNc2nc(Cl)c(C#N)s2)cc1,3.8% (inactive)
3,O=C(CCN1C(=O)C2CC=CCC2C1=O)NC1CCCCC1 (configuration not stated),44.9% (active)
4,O=C(O)c1nc(N2CCCC2)ncc1Cl,0.1% (inactive)
5,COc1cccc(N2CCN(c3nc(C)c(C)c(=O)[nH]3)CC2)c1,-29.1% (inactive)
6,Clc1nc(-c2cccnc2)nc2scc(-c3ccccc3)c12,-5% (inactive)
7,C/C(N)=C(/C#N)C(=O)COC(=O)CC12CC3CC(CC(C3)C1)C2,14.9% (inactive)
8,Oc1ccc(-c2cn3ccccc3n2)cc1O,1.7% (inactive)
9,COC(=O)c1ccc(N2CCN(S(=O)(=O)c3ccccc3)CC2)c([N+](=O)[O-])c1,-18.3% (inactive)
10,c1coc(CNc2nc3ccccc3n2CCN2CCOCC2)c1,43.1% (active)
11,Cc1ccc(NC(=O)/C=C/c2cccc(C(F)(F)F)c2)cc1,15.4% (inactive)
12,COc1cccc2[nH]c3c(N4CCN(Cc5ccc6c(c5)OCO6)CC4)ncnc3c12,60.8% (inactive)
13,CN1CC(=O)N(CC(=O)Nc2cc(Cl)cc(Cl)c2)C1=O,-17.3% (inactive)
14,CCOC(=O)N1CCC(NC(=O)c2ccc3c(c2)N=C(CC)c2ccccc2S3)CC1,20.2% (inactive)
15,O=C(NCc1cn2ccccc2n1)c1ccccc1,-22.2% (inactive)
16,O=C(NCc1ccccn1)c1cccc(NS(=O)(=O)c2cccc(F)c2)c1,-15.2% (inactive)
17,CC(C)c1ccc(C(O)c2nc3ccccc3n2C)cc1 (configuration not stated),76.4% (active)
18,O=C(COc1ccccc1)NCc1ccc(-n2cccc2)cc1,-34.8% (inactive)
19,CCSC1=C(C#N)C2(CCCCC2)C(C#N)C(=O)N1 (configuration not stated),-3.2% (inactive)
20,COC(=O)c1ccc(NC(=O)CNC(=O)C2CCCCC2)cc1,-20.7% (inactive)
21,Cc1cc(=O)oc2c(C)c(OCC(=O)N3CC[C@@]4(O)CCCC[C@H]4C3)ccc12,-30.1% (inactive)
22,O=C1/C(=C/c2cccs2)COc2ccccc21,-19% (inactive)
